# Test results from the supplement of paper PMC13380429.
# Unmarked numbers belong to inactive results.
# Tested on: Vero E6 infected with SARS-CoV-2
# Test: inhibition of SARS-CoV-2 cytopathic effect; higher = more antiviral protection, active = above 15
# Details: 48 h
SMILES,inhibition of SARS-CoV-2 cytopathic effect (1 nM) [%],inhibition of SARS-CoV-2 cytopathic effect (8.33 nM) [%],inhibition of SARS-CoV-2 cytopathic effect (100 nM) [%],inhibition of SARS-CoV-2 cytopathic effect (833.33 nM) [%],inhibition of SARS-CoV-2 cytopathic effect (10000 nM)
Oc1ccnc2cc(Cl)ccc12 [chloroxoquinoline],-2.22,0.71,0.09,-0.05,1.04%
CC(=O)C1=C(O)[C@@H]2[C@H]3c4c[nH]c5cccc(c45)C[C@H]3C(C)(C)N2C1=O [cyclopiazonic-acid],0.48,0.86,2,-0.85,14.2%
CCOC(=O)CSCCC1NC(C(=O)O)CS1 (stereo not given) [letosteine],-0.45,-0.54,3.16,2.53,5.67%
OC[C@H]1OC(O)[C@H](O)[C@@H](O)[C@@H]1O (stereo not given in full) [dextrose],0.5,-0.54,0.12,-9.41,-1.07%
CCN(CC)CCOc1ccc(Nc2ncc3cc(-c4c(Cl)cccc4Cl)c(=O)n(C)c3n2)cc1,-0.79,-0.21,-2.93,-9.61,-31.3%
COC(=O)Nc1nc2cc([S+]([O-])c3ccccc3)ccc2[nH]1 (stereo not given) [oxfendazole],3.62,1.23,6.94,0.7,-1.5%
OC[C@H]1O[C@@H](O[C@@H]2[C@@H](CO)OC(O)(CO)[C@H]2O)[C@H](O)[C@@H](O)[C@H]1O (mixture of isomers) [lactulose],1.11,0.23,-0.45,-1.79,1.61%
CC(C)(C)Cn1c(N)nc2ccc(-c3[nH]c(C(C)(C)C)nc3-c3ccc(F)cc3)nc21,2.2,-0.57,-1.43,11.8,55.2% (active)
COc1cc(C2Oc3cc([C@H]4Oc5cc(O)cc(O)c5C(=O)[C@@H]4O)ccc3OC2CO)ccc1O (stereo not given in full) [silibinin],-0.88,-0.77,0.27,-1.29,1.72%
CC(C)(C(=O)NCC(F)(F)C(F)(F)F)C(=O)N[C@@H]1C(=O)Nc2ccccc2-c2ccccc21,-4.06,-4.36,-4.95,-5.35,-3.87%
CCOC(=O)c1ccccc1OC(N)=O [ethyl-2-(carbamoyloxy)benzoate],-8.28,-7.77,-4.5,-2.39,-3.35%
CCC(=O)NC[C@@H]1C[C@H]1c1cccc2c1CCO2 [tasimelteon],-0.84,1.68,-0.1,0.64,-1.54%
COc1c(N2C[C@@H]3CCCN[C@@H]3C2)c(F)cc2c(=O)c(C(=O)O)cn(C3CC3)c12 [moxifloxacin],1.16,0.31,2.33,0.76,1.03%
NC(=O)[C@@H](CCC(F)(F)F)N(Cc1ccc(-c2ncon2)cc1F)S(=O)(=O)c1ccc(Cl)cc1 [avagacestat],0.74,-2.98,-5.03,-4.21,-6.12%
Cc1nnc(-c2ccc3occ(-c4ccc([S+](C)[O-])cc4)c3c2)o1 (stereo not given),0.61,0.11,-1.48,1.56,8.77%
c1cc(OCCN2CCCCC2)cc(-c2n[nH]c3ccc(-c4nnc[nH]4)cc23)c1,-0.48,-0.97,-0.96,3.62,3.74%
CCN(CC)Cc1ccc(C(=O)N(CCc2ccccc2OC)[C@@H]2CCNC2)cc1,-1.07,-4.2,-1.66,-1.07,-1.55%
CCCCCCNC(=O)n1cc(F)c(=O)[nH]c1=O [Carmofur],-1.95,0.48,2.25,1.65,-0.73%
CNc1ncnc2c1ncn2[C@@H]1O[C@H](CO)[C@@H](O)[C@H]1O [N6-methyladenosine],1.25,1.97,-1.29,0.63,2.03%
CC(C)[C@@]1(NC(=O)[C@@H]2C[C@@H]3c4cccc5[nH]cc(c45)C[C@H]3N(C)C2)O[C@@]2(O)[C@@H]3CCCN3C(=O)[C@H](Cc3ccccc3)N2C1=O [dihydroergocristine],3.37,-0.59,0.24,-1.73,-1.9%

SMILES,inhibition of SARS-CoV-2 cytopathic effect (1 nM) [%],inhibition of SARS-CoV-2 cytopathic effect (8.33 nM) [%],inhibition of SARS-CoV-2 cytopathic effect (100 nM) [%],inhibition of SARS-CoV-2 cytopathic effect (833.33 nM) [%],inhibition of SARS-CoV-2 cytopathic effect (10000 nM)
CCCC(=O)O [sodium-butyrate],-1.28,-0.1,1.57,-0.53,0.24%
CCN1C[C@]2(COC(=O)c3ccccc3N3C(=O)C[C@H](C)C3=O)CC[C@H](OC)[C@@]34[C@@H]5C[C@H]6[C@H](OC)[C@@H]5[C@](O)(C[C@@H]6OC)[C@](O)([C@@H](OC)[C@H]23)[C@@H]14 [methyllycaconitine],-1.85,-0.91,0.85,0.06,-1.4%
O=C(Cc1cccc(OC(F)(F)F)c1)Nc1ccc(CCCCc2nnc(NC(=O)Cc3ccccn3)s2)nn1,-1.49,-0.26,-1.18,-5.17,-3.68%
CC(O)(CS(=O)(=O)c1ccc(F)cc1)C(=O)Nc1ccc(C#N)c(C(F)(F)F)c1 (stereo not given) [bicalutamide],-2.58,-1.35,0.77,-0.42,-0.92%
CC1(C)CC(Oc2ccc(-c3ccc(-c4cn[nH]c4)cc3O)nn2)CC(C)(C)N1,1.13,0.25,2.2,-9.03,-14.9%
Cc1ccc(O)c([C@H](CCN(C(C)C)C(C)C)c2ccccc2)c1 [tolterodine],2.11,1.62,1.96,-3.34,-2.67%
Cc1c(C)c2c(c(C)c1O)CCC(C)(COc1ccc(CC3SC(=O)NC3=O)cc1)O2 (stereo not given) [troglitazone],1.07,1.5,1.01,2.48,5.84%
CCN(CC)CCOC(=O)C(c1ccccc1)C1CCCCC1 (stereo not given) [drofenine],-1.59,1.9,-1.61,-1.42,1.22%
COc1ccc2cc1Oc1ccc(cc1)C[C@H]1c3cc(c(OC)cc3CCN1C)Oc1c(OC)c(OC)cc3c1[C@H](C2)N(C)CC3 [tetrandrine],-2.72,-0.14,-1.04,-2.19,69.3% (active)
CC(C)(C)NCC(O)c1cc(Br)no1 (stereo not given) [broxaterol],-1.51,-0.09,-1.23,-0.44,-2.74%
O=C(NCC(=O)N1CCCC1)Nc1ccc2cnccc2c1,-2.26,0.25,0.13,1,-1.4%
O=C(NCc1ccc(Oc2ccccc2)cc1)c1nc(-c2cc(Br)c(O)c(Br)c2)no1,-1.01,-0.54,0,0.07,0.36%
CCCCCn1cc(C(=O)NC23CC4CC(CC(C4)C2)C3)c(=O)c2cc(-c3ccccc3)ccc21,-3.48,-3,-0.96,-1.94,-5.93%
Cc1ccc([N+](=O)[O-])cc1O [2-methyl-5-nitrophenol],-2.8,-2.93,-4.49,-3.09,-2.25%
C[C@@H](NCCCc1cccc(C(F)(F)F)c1)c1cccc2ccccc12 [cinacalcet],1.8,2.9,0.77,-2.27,-3.52%
NC(=O)c1ccc(F)c2c1C[C@@H](N(C1CCC1)C1CCC1)CO2 [robalzotan],-1.71,2.76,1.8,0.98,3.7%
Fc1ccccc1CNCc1ccc(-c2ccnc3[nH]ccc23)cc1,4.68,2.19,0.04,-1.5,-7.9%
Nc1nc(NC2CC2)cc(-c2cccc(Cl)c2Cl)n1,0.66,-1.17,-1.96,-0.45,-1.5%
O=C(O)CCCc1ccc(N(CCCl)CCCl)cc1 [chlorambucil],-0.23,0.88,-0.7,-1.67,-0.16%
